From PubChem
L3MBTL1 block: blocks human L3MBTL1; AlphaScreen L3MBTL1–H3K9me1 peptide binding; actives 0.66% (n = 230,000); Q9Y468; Potency, µM (series often up to 57.1 µM), actives largely listed as inhibitors; note: nearly all actives have a fitted effect of over 60% in size
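Read-out is AlphaScreen signal from streptavidin donor and nickel chelate acceptor beads (10 ug/mL final each) bridging L3MBTL1 (50 nM) and biotinylated K9-monomethylated H3(1-15) peptide (75 nM), after 30 min compound exposure at room temperature.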
JMJD2A Tudor: blocks the human JMJD2A Tudor domain. O75164. AlphaScreen JMJD2A-Tudor / H3K4me3 peptide binding. Potency, µM (series often up to 114 µM), most hits filed as inhibitors. actives 4.4% (n = 390,000). AID 504339; note: nearly all actives have a fitted effect of over 50% in size
HP1b chromo inh: inhibitors of HP1-beta chromodomain binding to methylated histone tails; P83916; AlphaScreen HP1-beta / biotin-H3K9me3 peptide binding; Potency, µM (highest dose often 114 µM), most hits filed as inhibitors; actives 0.56% (n = 390,000); note: nearly all actives have a fitted effect of over 70% in size
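HP1-beta protein (50 nM final) preincubated 30 min at room temperature with biotinylated H3(1-18)K9me3 peptide (50 nM) in PBS pH 7.4, 0.01% Tween-20, then compound added for 30 min. AlphaScreen streptavidin donor/nickel chelate acceptor beads (10 ug/mL final), 30 min dark, luminescence read.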
G9a block: G9a (human) methyltransferase inhibition. G9a H3K9 monomethylation, AlphaScreen, 2 h. Potency, µM (doses to about 102 µM), actives largely listed as inhibitors. actives 8.8% (n = 350,000); note: nearly all actives have a fitted effect of over 75% in size
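G9a (20 nM) was preincubated 15 min with compound, then reacted 2 h at room temperature with 500 nM biotin-H3K9 peptide and 20 µM SAM. Monomethyl-H3K9 detected by AlphaScreen using anti-H3K9me1 antibody.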
Sfp inh: blocks B. subtilis Sfp PPTase activity | Q9F4F7 | Biochemical Sfp PPTase activity, qHTS | Potency, µM, actives largely listed as inhibitors | actives 3.5% (n = 310,000) | AID 1490;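 note: the enzyme is Sfp with the accession as filed and its product quenches rhodamine fluorescence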
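Fluorescence-quenching assay: 15 nM Sfp-PPTase preincubated 15 min at room temperature with compound, then 5 uM rhodamine-CoA and 12.5 uM BHQ-2-labelled YbbR peptide added. Fluorescence (ex 525/em 598 nm) read at start and after 30 min; difference gives rate.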
BAZ2B inh: blocks human BAZ2B. Q9UIF8. AlphaScreen BAZ2B-H3K14Ac peptide displacement. Potency, µM (top dose mostly 114 µM), actives largely listed as inhibitors. actives 4.4% (n = 360,000); note: nearly all actives have a fitted effect of over 60% in size
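AlphaScreen displacement of biotin-H3(5-23)K14Ac peptide (50 nM final) from BAZ2B (50 nM final) in PBS pH 7.4, 0.01% Tween-20; complex preformed 30 min RT, then compounds (top 110 uM) 30 min RT, beads 20 min dark.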
Hits are given with their value; - = inactive; ? = inconclusive; . = no result shown; ! = a repeat was not active; [ ] = remark or other dose. Only some compounds are listed: those with a hit (about 12% of all), similar ones and a draw of the others. Calls come from the whole dose curve; as a rule, active = well fitted curve in the direction sought with a large enough effect; inconclusive = small, poorly fitted or top-dose-only effect, or another doubt; inactive = no such curve, though single readings can be large; an effect the other way counts as inactive or inconclusive.

SMILES	L3MBTL1 block	JMJD2A Tudor	HP1b chromo inh	G9a block	Sfp inh	BAZ2B inh
Cc1nn(S(=O)(=O)c2ccc(Cl)cc2)c(C)c1S(=O)(=O)N1CCOCC1	.	?	-	?	-	-
CCOc1ccc(CN(CCc2ccc3c(c2)OCO3)Cc2cc(OC)c(OC)cc2OC)cc1	.	8.9µM	11µM	2.8µM	.	28µM
O=c1oc2ccccc2cc1-c1cn2ccccc2n1	-	-	-	-	-	-
CCCCN1C(=O)NC(c2ccc(OC)cc2)C(C(=O)OCc2ccccc2)=C1C (stereo not given)	-	-	-	?	-	-
CC[C@@]1(c2ccccc2OC)C(=O)N(C(=O)OC)N1C(=O)OC	-	-	-	.	-	-
COc1ccc(-c2cc(-c3c(O)c(OC)c4occc4c3OC)[nH]n2)cc1OC	-	56µM	?	-[0.0925 µM]	-	?
CCCCNc1cc(C)nc(NCc2ccccc2)n1	-	?	-	-	-	-
Cc1oc(/N=C/c2ccccc2)c(C#N)c1C	-	-	-	?	-	-
S=C(NCc1ccccc1)NC1CCCc2ccccc21 (stereo not given)	-[11.4 µM]	-[11.4 µM]	-	-	-	-
O=S(=O)(c1ccc(N=C2NN=C(c3cc(F)ccc3F)CS2)cc1)N1CCOCC1	.	-	-	-	-	-
CNC(=O)c1sc(=S)n(-c2ccc(OC)cc2)c1N	-	-	-	-	-	-
COc1cc(-c2nnc(SCC(=O)N3CCOCC3)o2)cc(OC)c1OC	.	-	-	39.8µM	-	-
O=C(O)c1cccc(-n2c(-c3cnccn3)n[nH]c2=S)c1	-	-	-	10µM	28µM	?
O=C(Nc1ccc(Cl)cn1)c1cccc2ccccc12	-[2.29 µM]	-	-	-[0.501 µM]	-	-
CCC(CC)C(=O)Nc1nnc(S(=O)(=O)N2c3ccccc3CC2C)s1 (stereo not given)	-	50µM!	-	-	-	25µM!
COc1ccc(NC(=O)c2ccc(NC(=O)CCS(=O)(=O)c3cccs3)cc2)cc1Cl	.	-	-	-	.	-
COc1ccc(S(=O)(=O)NCC(c2ccco2)N2CCN(c3ccccc3)CC2)cc1OC (stereo not given)	.	?	-	-	.	?
Cc1ccccc1NC(=O)c1ccc(N(Cc2ccccc2)S(C)(=O)=O)cc1	.	-	-	-	.	-
CCOC(=O)N1CCN(c2ccc(F)cc2[N+](=O)[O-])CC1	-	-	-	-	-	-
Cc1cc(Cl)c2oc(C(=O)N(C)C3CCOC3)c(C)c2c1 (stereo not given)	.	14µM	-	-	-	-
Nc1cc(-c2ccccc2)ccc1O	-	?	-	22µM	-	?
Cc1cccn2cc(-c3cc4ccccc4oc3=O)nc12	-	89µM	-	.	?	-
CC(C)c1onc(C(=O)Nc2sc3c(c2C#N)CCC3)c1[N+](=O)[O-]	.	-	-	?	56µM	-
NC(=O)CSc1nnc(NC(=O)c2ccc(S(=O)(=O)N3CCCCC3)cc2)s1	-	-	-	6.3µM	.	-
O=c1[nH][nH]c(=S)n1-c1ccccc1C(F)(F)F	-	.	.	.	7.9µM	?
SMILES	L3MBTL1 block	JMJD2A Tudor	HP1b chromo inh	G9a block	Sfp inh	BAZ2B inh
COC(=O)CN(C)C(=O)c1ccc2nc(Cc3cccc(Cl)c3)oc2c1	-	-	-	.	-	-
O=[N+]([O-])c1ccc(C2Nc3cccc4cccc(c34)N2)cc1	-	?	?	28µM	22µM	45µM
Cc1ccc(N2CCN(C(=O)c3noc4c3COc3ccc(C)cc3-4)CC2)c(C)c1	.	-	-	-	.	-
Cc1nc(NC(=O)CSc2cc(C)c3ccccc3n2)c(Cl)cc1Cl	-	-	-	45µM	?	-
O=C1CCCc2c1[nH]c1ccc(Cl)cc21	-	-	-	-	-	-
COc1ccc(C(=O)n2nnc3ccccc32)cc1OC	-	-	-	44.7µM	-	-
CCCCNC(=S)N1CCN(CC)CC1	-	44.7µM	?	.	-	50.1µM
O=C(CSC1=NC(=O)C(Cc2ccccc2)C(=O)N1)Nc1ncccn1 (stereo not given)	-	.	.	79µM	-	-
COCc1nnc(NC(=O)c2ccc(S(=O)(=O)N3CCOCC3)cc2)o1	.	31.6µM	-	.	-	17.8µM
